Assay [1] can be described thus: Nuclear factor erythroid 2-related factor 2/antioxidant responsive element (Nrf2/ARE) small molecule agonists: qHTS cell viability counter screen in human keratinocytes (AID 1919968; active = well fitted curve in the direction sought with a large enough effect in the repeat runs; an effect the other way counts as inactive or inconclusive; note: nearly all actives have a fitted effect of over 55% in size). The method in brief:
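HaCaT ARE reporter line, 1,500 cells/well; 5 h settle, 37 C/5% CO2; cpd in DMSO pinned; 23 h exposure; CellTiter-Fluor, 1 h; fluorescence.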

The target of assay [2] is Gonadotropin-releasing hormone receptor (Homo sapiens) (UniProt P30968). Description: Human gonadotropin-releasing hormone receptor (GnRHR) small molecule agonists, calcium flux assay in GnRHR-HEK293 cells (AID 1920063). Note: nearly all actives have a fitted effect of over 35% in size. The essentials:
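GnRHR-HEK293, 1500 cells/well, 18 h 37 C/5% CO2; Ca dye 1 h 37 C; cpd pinned (DMSO), agonist mode; kinetic FL 480/540, 3 min, 1 s reads; 15 conc, n=3.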

In assay [3] the target is KiSS-1 receptor (Homo sapiens) (UniProt Q969F8). Description: Human kisspeptin (KISS1R) small molecule agonists, calcium flux assay in KISS1R-HEK293 cells (AID 1920064; active = well fitted curve in the direction sought with a large enough effect in the repeat runs; an effect the other way counts as inactive or inconclusive). The method in brief: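 Stable human KISS1R HEK293 line; 18 h plating, 37 C/5% CO2; calcium dye 1 h 37 C; compound pin transfer; kinetic fluorescence Ex/Em 480/540, 3 min.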
Sequence of KiSS-1 receptor (Homo sapiens) (Q969F8 whole entry, looked up): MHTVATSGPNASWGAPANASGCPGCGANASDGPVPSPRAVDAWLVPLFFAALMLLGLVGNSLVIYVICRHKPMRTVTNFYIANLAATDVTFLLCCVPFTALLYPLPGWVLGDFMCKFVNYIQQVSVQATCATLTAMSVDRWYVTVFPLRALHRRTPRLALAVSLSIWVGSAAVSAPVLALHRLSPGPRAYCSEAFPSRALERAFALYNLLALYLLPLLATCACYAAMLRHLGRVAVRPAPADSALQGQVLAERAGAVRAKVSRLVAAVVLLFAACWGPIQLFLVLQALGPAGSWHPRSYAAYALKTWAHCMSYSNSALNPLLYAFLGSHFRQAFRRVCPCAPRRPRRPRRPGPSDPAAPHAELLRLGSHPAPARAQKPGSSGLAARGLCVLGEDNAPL
Assay [4] in a line: G protein-coupled receptor (GPCR) small molecule agonists, calcium flux assay: HEK293 wild type cell line counter screen (AID 1920065). The method in brief: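 Kinetic fluorescence at Ex/Em 480/540, recorded every second over 3 min, served as the read-out after compound addition. Each compound was tested at 15 concentrations in triplicate on cells pre-loaded with calcium dye for 1 h.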

Assay [5] deals with 5-hydroxytryptamine receptor 2A (Homo sapiens) (UniProt P28223). Description: 5-hydroxytryptamine receptor 2A (HTR2A) small molecule antagonists, cell-based qHTS assay (AID 1963586). Note: nearly all actives have a fitted effect of over 45% in size. The method in brief:
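Antagonist-mode intracellular calcium assay: DOI (4 nM) added after 5 min compound pre-incubation at room temperature to dye-loaded HTR2A-CHO cells. Fluorescence followed for 3 min, sampled every second.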

The target of assay [6] is Muscarinic acetylcholine receptor M1 (Homo sapiens) (UniProt P11229). Description: Cholinergic receptor muscarinic 1 (CHRM1) small molecule antagonists, cell-based qHTS assay (AID 1963588). Note: nearly all actives have a fitted effect of over 40% in size. Note: potency is the fitted concentration of half-maximal effect. The essentials: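 CHRM1-CHO calcium-flux assay, antagonist mode. Cells were seeded 18 h, dye-loaded 1 h at 37 C and given compound for 5 min at RT, then acetylcholine was added at 50nM. FDSS fluorescence was read 3 min; 15 concentrations, three runs.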
Sequence of Muscarinic acetylcholine receptor M1 (Homo sapiens) (P11229 whole entry, looked up): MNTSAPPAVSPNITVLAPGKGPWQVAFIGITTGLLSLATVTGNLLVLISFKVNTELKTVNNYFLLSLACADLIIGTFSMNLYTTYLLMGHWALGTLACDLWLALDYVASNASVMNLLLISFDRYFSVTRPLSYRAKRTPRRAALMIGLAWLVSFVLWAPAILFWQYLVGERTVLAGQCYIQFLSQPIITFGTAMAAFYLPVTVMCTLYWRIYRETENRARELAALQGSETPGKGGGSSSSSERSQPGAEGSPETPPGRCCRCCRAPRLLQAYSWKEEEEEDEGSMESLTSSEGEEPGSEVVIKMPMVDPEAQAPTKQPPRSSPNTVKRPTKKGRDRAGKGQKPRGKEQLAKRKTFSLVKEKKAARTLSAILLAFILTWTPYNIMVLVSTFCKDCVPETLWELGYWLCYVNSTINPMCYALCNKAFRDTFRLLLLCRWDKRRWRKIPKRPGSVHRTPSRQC

The target is the same in assay [7]. Description: Cholinergic receptor muscarinic 1 (CHRM1) small molecule agonists, cell-based qHTS assay (AID 1963589). Note: nearly all actives have a fitted effect of over 35% in size. The essentials: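 Human M1 in stable CHO line; 18 h plating, 1 h dye load 37 C; cpd added (agonist mode); Ca2+ fluorescence kinetic read, 1 s intervals; 15 conc, 3 runs.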
A short description of assay [8]: cAMP Responsive Elements (CRE) small molecule agonists, cell-based qHTS assay (AID 1963590). The essentials:
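HEK 293T CRE-bla, 2,000 cells/well, 18 h preincubation 37 C/5% CO2; cpds (DMSO) pinned, 3 h; LiveBLAzer B/G FRET substrate, 2 h RT.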

Assay [9] in a line: cAMP Responsive Elements (CRE) small molecule antagonists, cell-based qHTS assay (AID 1963591; active = well fitted inhibition curve with a large enough effect in the signal ratio in the repeat runs, not every such curve was filed as active; the % refers to the signal ratio). The essentials:
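Beta-lactamase reporter read by FRET substrate (LiveBLAzer B/G) after 2 h at room temperature. CRE-bla HEK293T cells had received compound plus 0.25 uM (final) NKH477 for 3 h at 37 °C.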

In assay [10] the target is Beta-2 adrenergic receptor (Homo sapiens) (UniProt P07550). Description: Adrenergic beta2 receptor (ADRB2) small molecule antagonists, cell-based qHTS assay (AID 1963592). Note: series mostly up to about 92 µM; nearly all actives have a fitted effect of over 50% in size. The method in brief: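 Cells (CHO, stable ADRB2 overexpression) incubated 18-20hr at 37C; compounds added from DMSO; agonist mix (1nM isoproterenol, 100uM IBMX, 25uM Ro-20-1724) added; 0.5hr RT; d2-cAMP and anti-cAMP-cryptate added; 1hr RT; 665/615 nm read.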
Sequence of Beta-2 adrenergic receptor (Homo sapiens) (P07550 whole entry, looked up): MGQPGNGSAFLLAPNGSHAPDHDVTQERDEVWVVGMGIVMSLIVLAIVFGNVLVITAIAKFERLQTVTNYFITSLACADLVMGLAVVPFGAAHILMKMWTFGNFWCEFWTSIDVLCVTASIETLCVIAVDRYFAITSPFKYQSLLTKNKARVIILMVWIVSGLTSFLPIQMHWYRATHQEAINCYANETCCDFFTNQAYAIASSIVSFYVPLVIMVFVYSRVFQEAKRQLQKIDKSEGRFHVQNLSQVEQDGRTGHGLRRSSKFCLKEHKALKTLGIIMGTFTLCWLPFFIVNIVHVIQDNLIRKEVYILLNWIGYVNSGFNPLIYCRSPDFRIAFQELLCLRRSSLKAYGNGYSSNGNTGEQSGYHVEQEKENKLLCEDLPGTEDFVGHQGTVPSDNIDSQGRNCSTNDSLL

The target is the same in assay [11]. The assay is described as follows: Adrenergic beta2 receptor (ADRB2) small molecule agonists, cell-based qHTS assay (AID 1963593).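 Note: CHO cells stably overexpressing human ADRB2.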 The essentials: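 CHO cells stably over-expressing ADRB2 were plated overnight at 37C, then dosed with compounds plus a stimulation mix containing 100uM IBMX and 25uM Ro-20-1724 for 0.5hr at room temperature. cAMP was measured by HTRF competition, 1hr.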

For assay [12], the target named is D(2) dopamine receptor (Homo sapiens) (UniProt P14416). The assay is described as follows: Dopamine D2 receptor (DRD2) small molecule agonists, cell-based qHTS assay (AID 1963594). Note: nearly all actives have a fitted effect of over 35% in size. The method in brief:
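cAMP accumulation in DRD2-HEK293 cells measured by HTRF after 1 h detection; compounds added 10 min before NKH477 (200nM […]) forskolin-analogue stimulation, 30 min at room temperature, with Ro20-1724 present at 0.1 mM final.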

For assay [13] the target is unchanged. Description: Dopamine D2 receptor (DRD2) small molecule antagonists, cell-based qHTS assay (AID 1963595; active = well fitted inhibition curve with a large enough effect in the signal ratio in the repeat runs, with a control signal flat; the % refers to the signal ratio). The method in brief: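 HEK293 cells stably expressing DRD2, preincubated with 0.1 mM Ro20-1724 and compounds 10 min, were stimulated with 200 nM NKH477 plus 12 nM quinpirole for 30 min at room temperature; cAMP measured by HTRF (665/620 nm).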
Assay [14] in a line: p53 small molecule agonists, cell-based qHTS assay with human liver microsomes: qHTS cell viability counter screen (AID 1963579). Note: nearly all actives have a fitted effect of over 45% in size. The essentials:
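Metabolic activation used human liver microsomes and NADPH, both 0.5 mg/mL final, over 16 hours at 37 C on p53RE-bla cells (4,000/well). Cytotoxicity measured by CellTiter-Glo luminescence, 30 min at room temperature.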

Assay [15] can be described thus: p53 small molecule agonists, cell-based qHTS assay with rat liver microsomes: qHTS cell viability counter screen (AID 1963580). Note: nearly all actives have a fitted effect of over 45% in size. The essentials: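 HCT-116 p53RE-bla, 4,000 cells/well, 5 h pre-incubation; cpd + rat liver microsomes 0.5 mg/mL + NADPH 0.5 mg/mL (final); 16 h, 37 C; CellTiter-Glo, 30 min RT; luminescence.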
Assay [16] is described as follows: p53 small molecule agonists, cell-based qHTS assay: qHTS cell viability counter screen (AID 1963581). Note: nearly all actives have a fitted effect of over 45% in size. The method in brief:
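HCT-116 p53RE-bla cells, 4,000/well, plated 5 h before compound pin transfer; 16 h at 37 C; bla substrate 2 h RT; then CellTiter-Glo, 30 min RT, luminescence.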

The target of assay [17] is 5-hydroxytryptamine receptor 2A (Homo sapiens) (UniProt P28223). Description: 5-hydroxytryptamine receptor 2A (HTR2A) small molecule agonists, cell-based qHTS assay (AID 1963587). Note: nearly all actives have a fitted effect of over 30% in size. The method in brief:
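Kinetic calcium-flux fluorescence (2 min, 1 sec intervals) after compound addition in agonist mode. HTR2A-CHO cells were cultured 18 h, then dye-loaded 1 h at 37 C.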

Assay [18] is described as follows: p53 small molecule agonists, cell-based qHTS assay with human liver microsomes (AID 1963577).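 Note: p53 response element beta-lactamase reporter cells with liver microsomes plus NADPH.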 The essentials: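 With metabolic activation: human liver microsomes (0.5 mg/mL final) plus NADPH (0.5 mg/mL final) added alongside compounds to p53RE-bla cells; 16 h 37 C exposure; beta-lactamase read by LiveBLAzer fluorescence.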
Assay [19] is described as follows: p53 small molecule agonists, cell-based qHTS assay with rat liver microsomes (AID 1963578). The essentials:
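Metabolic activation by rat liver microsomes and NADPH, each 0.5 mg/mL final, added right after compounds to p53RE-bla reporter cells (4,000/well, plated 5 h earlier). 16 h at 37 C, then LiveBLAzer substrate for 2 h at room temperature in the dark; fluorescence read-out.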

Assay [20] can be described thus: p53 small molecule agonists, cell-based qHTS assay (AID 1963582; active = well fitted activation curve with a large enough effect in the signal ratio in the repeat runs, not every such curve was filed as active; the % refers to the signal ratio). The method in brief: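 Reporter line: p53RE-bla. Pre-incubation 5 h, 37 C, 5% CO2; compound (DMSO, pin tool) 16 h, 37 C; B/G FRET substrate 2 h RT; fluorescence intensity read.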

Results on 9 compounds are retold here after PubChem BioAssay (Tox21).

Values without a mark were called inactive. Records with an inconclusive call do not appear. The source made the active and inactive calls. Unless noted, calls come from the whole dose curve.

Sequence of D(2) dopamine receptor (Homo sapiens) (P14416 whole entry, looked up): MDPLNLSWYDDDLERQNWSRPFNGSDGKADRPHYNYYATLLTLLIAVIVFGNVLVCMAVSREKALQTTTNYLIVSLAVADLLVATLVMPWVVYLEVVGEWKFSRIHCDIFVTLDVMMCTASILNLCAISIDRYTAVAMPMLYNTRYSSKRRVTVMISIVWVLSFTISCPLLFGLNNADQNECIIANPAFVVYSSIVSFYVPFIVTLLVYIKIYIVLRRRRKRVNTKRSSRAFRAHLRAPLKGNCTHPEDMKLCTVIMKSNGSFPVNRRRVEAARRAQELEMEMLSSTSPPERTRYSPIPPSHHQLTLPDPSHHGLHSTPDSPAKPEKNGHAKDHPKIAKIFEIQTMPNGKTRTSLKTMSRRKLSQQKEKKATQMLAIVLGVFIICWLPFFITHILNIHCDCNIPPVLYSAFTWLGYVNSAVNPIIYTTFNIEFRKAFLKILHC
Sequence of 5-hydroxytryptamine receptor 2A (Homo sapiens) (P28223 whole entry, looked up): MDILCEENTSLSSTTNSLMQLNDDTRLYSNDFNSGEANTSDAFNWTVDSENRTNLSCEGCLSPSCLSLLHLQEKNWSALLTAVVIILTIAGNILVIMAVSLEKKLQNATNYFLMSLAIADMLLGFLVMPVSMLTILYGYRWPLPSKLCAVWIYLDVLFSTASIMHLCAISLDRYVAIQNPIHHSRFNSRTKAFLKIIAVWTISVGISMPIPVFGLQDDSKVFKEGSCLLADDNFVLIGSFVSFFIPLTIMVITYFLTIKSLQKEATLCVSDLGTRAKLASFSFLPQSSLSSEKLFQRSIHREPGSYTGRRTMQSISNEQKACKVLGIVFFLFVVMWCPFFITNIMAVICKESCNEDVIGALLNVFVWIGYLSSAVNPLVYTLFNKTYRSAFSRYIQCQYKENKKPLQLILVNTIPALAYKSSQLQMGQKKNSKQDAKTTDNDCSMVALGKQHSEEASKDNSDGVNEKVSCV
Sequence of Gonadotropin-releasing hormone receptor (Homo sapiens) (P30968 whole entry, looked up): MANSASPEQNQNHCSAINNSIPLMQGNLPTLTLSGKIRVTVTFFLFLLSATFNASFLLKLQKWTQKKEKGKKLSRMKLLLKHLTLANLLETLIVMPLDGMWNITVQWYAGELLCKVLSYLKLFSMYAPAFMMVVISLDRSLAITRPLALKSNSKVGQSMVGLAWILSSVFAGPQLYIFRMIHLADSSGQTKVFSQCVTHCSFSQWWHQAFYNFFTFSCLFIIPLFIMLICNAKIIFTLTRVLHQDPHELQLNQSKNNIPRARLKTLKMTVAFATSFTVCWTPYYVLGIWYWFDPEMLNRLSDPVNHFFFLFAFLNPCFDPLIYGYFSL

`[Cl-].[Cl-].[Cl-].[Yb+3]`: the Potency entry in [1], in assay [2], in assay [3], in [4], in assay [5] and in assay [6] was “inactive” each time. For the same compound, the Potency result in assay [7], in assay [8], in assay [9], in [10], in assay [11] and in assay [12] was “inactive” throughout. Besides, in assay [13], the Potency entry was “inactive”.

For `CCC(=O)c1ccc(Cl)cc1`, the Potency entry in assay [1], in assay [2], in assay [3], in assay [14], in assay [15] and in assay [16] was “inactive” throughout. For the same compound, the Potency entry in assay [5], in [17], in assay [6], in assay [7], in assay [8] and in assay [9] was “inactive” throughout. In [13], the Potency entry is “inactive”.

As to `O.O.O.O.O.O.O=S(=O)([O-])[O-].[Ni+2]`, the Potency result in [1], in [2], in assay [3], in [4], in [14] and in assay [16] was “inactive” in each case. Further, the Potency result in assay [5], in assay [17], in assay [6], in assay [7], in assay [8] and in [9] was “inactive” in each case. The Potency entry in assay [10], in [12] and in assay [13] was “inactive” in each case.

In the case of `CCS(=O)(=O)c1cccnc1S(=O)(=O)NC(=O)Nc1nc(OC)cc(OC)n1`, the Potency result in [1], in [2], in assay [3], in [18], in assay [19] and in assay [14] was “inactive” in each case. In addition, the Potency result in [15], in assay [16], in assay [20], in assay [5], in assay [17] and in [6] was “inactive” throughout. Moreover, the Potency entry in [7], in [8], in assay [9], in assay [10], in assay [11] and in assay [12] was “inactive” throughout. The Potency entry in assay [13] was “inactive”.

`CC(C)Oc1cccc(NC(=O)c2ccccc2C(F)(F)F)c1`: the Potency entry in assay [1], in [2], in assay [3], in assay [4], in assay [14] and in assay [20] was “inactive” throughout. For the same compound, the Potency result in assay [17], in assay [7] and in assay [12] was “inactive” each time. Moreover, the Potency in assay [6] is 0.0119 µM (active).

On to `CCCSP(=O)(OCC)SCCC`, for which the Potency result in assay [1], in assay [2], in [3], in [4], in assay [14] and in assay [15] was “inactive” each time. In addition, the Potency entry in [5], in [17], in assay [6], in assay [7], in [10] and in assay [12] was “inactive” each time. Also, in assay [13], the Potency result was “inactive”.

On to `COC(=O)c1ccccc1S(=O)(=O)NC(=O)Nc1nc(C)cc(C)n1`, for which the Potency entry in [1], in assay [2], in assay [3], in [4], in assay [14] and in assay [16] was “inactive” throughout. Also, the Potency result in [5], in assay [17], in assay [6], in assay [7], in assay [8] and in assay [9] was “inactive” throughout. Moreover, the Potency entry in assay [10], in assay [12] and in assay [13] was “inactive” throughout.

Regarding `CC(=O)[O-].CC(=O)[O-].CC(=O)[O-].[Cr+3]`, the Potency entry in assay [1], in assay [2], in assay [3], in assay [4], in assay [14] and in [5] was “inactive” throughout. Besides, the Potency entry in assay [17], in assay [6], in assay [7], in assay [9], in [10] and in assay [12] was “inactive” throughout. Further, the Potency entry in assay [13] is “inactive”.

With `CC(Cc1ccc(C(C)(C)C)cc1)CN1C[C@@H](C)O[C@@H](C)C1` (some centres not stated), the Potency entry in assay [1], in assay [2], in [4], in assay [18], in [19] and in [14] was “inactive” each time. Moreover, the Potency result in assay [15], in assay [16], in assay [20], in [17], in assay [7] and in [8] was “inactive” throughout. The Potency result in assay [9], in [10] and in [12] was “inactive” throughout. Besides, the Potency in [6] is 37.5 µM (active).
